RORg inh: ROR gamma (mouse) transcription inhibition | Drosophila S2 Gal4-RORgamma UAS-luciferase reporter, 20 h | hit rate 5.4% among 310,000 | Potency, µM (series often up to 53.6 µM), without a hit: at the top dose activity change, negative = inhibition, hits mostly inhibitors | P51450; note: potency is the fitted concentration of half-maximal effect; nearly all actives have a fitted effect of over 60% in size
Target sequence (P51450 whole entry, looked up, the tested form may be a part): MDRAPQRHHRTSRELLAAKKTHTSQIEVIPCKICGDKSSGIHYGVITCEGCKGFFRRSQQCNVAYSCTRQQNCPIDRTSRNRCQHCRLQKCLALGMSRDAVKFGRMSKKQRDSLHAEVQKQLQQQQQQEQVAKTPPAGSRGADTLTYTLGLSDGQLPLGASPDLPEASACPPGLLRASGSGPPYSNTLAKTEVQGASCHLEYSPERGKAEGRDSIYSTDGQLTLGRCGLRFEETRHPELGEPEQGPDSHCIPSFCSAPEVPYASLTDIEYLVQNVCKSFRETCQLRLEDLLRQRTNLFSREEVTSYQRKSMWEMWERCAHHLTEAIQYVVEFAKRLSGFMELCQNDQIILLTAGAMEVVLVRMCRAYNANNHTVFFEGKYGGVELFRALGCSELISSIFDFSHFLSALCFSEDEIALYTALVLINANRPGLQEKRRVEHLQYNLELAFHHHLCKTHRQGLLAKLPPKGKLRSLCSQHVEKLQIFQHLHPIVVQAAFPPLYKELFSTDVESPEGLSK
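Luciferase reporter read in Schneider cells carrying Gal4-RORγ (mouse) and UAS-Photinus luciferase; cells given compound 1 h before 700 uM copper sulfate induction, then incubated 20 h at ambient temperature.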
FBPA coupling cs: inhibits coupling enzyme system, counter-screen for aldolase hits. coupling enzyme system counterscreen, AmpLite Red fluorescence. activity change, negative = inhibition, % at 58.2 µM, hits read low. hit rate 0.67% among 290,000. AID 2472; in the data active = activity change below about -30%
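Counterscreen lacking aldolase: glyceraldehyde-3-phosphate coupling-enzyme reagent preincubated 10 min at RT with compound (at 57.5 uM final), then substrate/coupling system with AmpLite Red added; fluorescence read at 525/598 nm after 20 min RT.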
GALK inhibitor: galactokinase (human) inhibition. P51570. Purified GALK, Kinase-Glo residual ATP luminescence. Potency, µM (highest dose often 57.5 µM), for inactives: at the top dose activity change, negative = inhibition, actives largely listed as inhibitors. hit rate 0.007% among 270,000. AID 1868; note: potency is the fitted concentration of half-maximal effect
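GALK at 5 nM final was combined with compound, 35 uM ATP and 100 uM galactose in HEPES pH8.0 with MgCl2 and DTT. The reaction ran one hour at room temperature before luminescent ATP detection.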
Gal4-VP16 FLuc: counter-screen for ROR gamma inhibitors: Gal4-VP16 reporter; Drosophila S2 Gal4-VP16 UAS-luciferase, luminescence, 20 h; Potency, µM (top dose mostly 53.6 µM), for the others: top-dose activity, negative = inhibition, usual class: inhibitors; hit rate 3.5% among 310,000; AID 2546;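 note: Gal4-VP16 expression switched on by copper sulfate through the metallothionein promoter; potency is the fitted concentration of half-maximal effect; nearly all actives have a fitted effect of over 50% in size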
rTrxR1 inhibitor: blocks rat thioredoxin reductase 1; O89049; recombinant rTrxR1, NADPH fluorescence consumption, selenite substrate; Potency, µM (titrated, usually from 114 µM), for inactives: at the top dose activity change, negative = inhibition, usual class: inhibitors; hit rate 1% among 390,000; AID 588453; note: potency is the fitted concentration of half-maximal effect; nearly all actives have a fitted effect of over 65% in size
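Rat TrxR1 (90 nM in the dispensed reagent) was pre-reduced with 400 uM NADPH for 5 min at room temperature, then incubated with compound for 15 min. After 400 uM selenite was added, NADPH fluorescence (Ex 340/Em 450 nm) was followed for 8 min.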
TrxR1 substrate: rat thioredoxin reductase 1 substrate activity; O89049; purified TrxR1 substrate turnover, NADPH consumption readout; Potency, µM (titrated, usually from 114 µM), for inactives: top-dose activity change, negative = substrate turnover; hit rate 0.01% among 390,000; note: potency is the fitted concentration of half-maximal effect; nearly all actives have a fitted effect of over 50% in size
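Rat TrxR1, dispensed at 90 nM, was prereduced with 400 uM NADPH (final) for 5 min at ~22 deg C, then incubated with compound 15 min before 400 uM selenite. A first-read NADPH fluorescence drop versus no-compound background flagged substrates.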
* = called active by the depositor; u = inconclusive; x = not tested or not shown; [ ] = another dose, or the depositor's remark. Only some compounds are listed: those with a hit (about 5.9% of all), similar ones and a draw of the others. Unless noted, calls come from the whole dose curve; as a rule, active = well fitted curve in the direction sought with a large enough effect; inconclusive = small, poorly fitted or top-dose-only effect, or another doubt; inactive = no such curve, though single readings can be large; an effect the other way counts as inactive or inconclusive. % is set by controls: 0 for no effect and ±100 for the full control effect.

SMILES	RORg inh	FBPA coupling cs	GALK inhibitor	Gal4-VP16 FLuc	rTrxR1 inhibitor	TrxR1 substrate
Oc1ccc(/C=N/NC(=S)NCc2ccco2)cc1	11µM*	-1	x	-10%	-11%	-7%
CCOC(=O)C1CCN(S(=O)(=O)c2cc(Br)cc3c2N(C(=O)CC)CC3)CC1	x	x	x	x	20%	11%[2.29 µM]
COc1ccc(-c2cc(C(=O)NN)[nH]n2)cc1	18%[10 µM]	5	0%	u	5%	8%[57.1 µM]
NC(=O)c1ccccc1N=Cc1cccnc1	x	x	x	x	3%	67%
CC(=O)c1ccc(S(=O)(=O)N2CCN(C(=O)c3ccccc3Cc3ccccc3)CC2)cc1	x	x	x	x	2%	-3%
O=C(Nc1ccc(NC(=O)c2ccco2)nc1)c1ccccn1	u	1	3%	1.8µM*	-23%	-1%
COc1ccc(S(=O)(=O)N(C)c2ccccc2)c2cccnc12	1%	-1	0%	0%	10%	0%
Cc1noc(NS(=O)(=O)c2ccc(NC(=O)c3cc(S(=O)(=O)N(C)c4ccccc4)ccc3Cl)cc2)c1C	x	x	x	x	1%	-10%
COC(=O)c1ccccc1NC(=O)c1cccs1	-2%	-3	-3%	1%	-17%	-13%
CC(C)(C)c1ccc(C(=O)c2c[nH]c(C(=O)NCC3CCCO3)c2)cc1 (stereo unspecified)	u	-4	-4%	13µM*	11%[57.1 µM]	0%
CN1c2cc(O)c(N=NC(N)=O)cc2CC1S(=O)(=O)O (stereo unspecified)	-13%	x	x	-3%	x	x
COC(=O)c1cc(=O)n(CCc2ccc(OC)cc2)c(=Nc2ccc(F)c(Cl)c2)s1	8%	-5	0%	3%	3%[57.1 µM]	4%[57.1 µM]
C/C(=N\NC(=O)c1nnn(-c2nonc2N)c1CN1CCc2ccccc21)c1ccccc1O	2.2µM*	1	1%	4.5µM*	17%	-1%
CCOC(=O)c1cnc(-n2nc(C)cc2C)nc1Nc1ccc(OC)cc1	1.6µM*	-1	-1%	2.5µM*	-2%	-5%
CCCCn1c(SC(C)C(=O)NCC2CCCO2)nc2cc(C(=O)OC)ccc2c1=O (stereo unspecified)	x	x	x	x	-15%	-13%
COc1ccc(/C=N/NC(=O)c2cccc(O)c2)cc1Cn1nc(C)c([N+](=O)[O-])c1C	40%	3	2%	12%	18%	-5%
O=C(N/N=C1\CC2CC=CC12)c1ccc(Br)cc1 (stereo unspecified)	11µM*	1	3%	0%	12%[57.1 µM]	5%[57.1 µM]
Cn1c(NC(=O)c2ccccc2NC(=O)C(C)(C)C)nc2ccccc21	10µM*	-3	-1%	11µM*	25%	6%
Cc1ccc(C)c2sc(NC(=O)c3ccc(N4C(=O)CCC4=O)cc3)nc12	0.2µM*	1	x	-19%	49%	12%[57.1 µM]
CC(=O)N1C(=O)/C(=C2\SC(=S)N(c3c(C)n(C)n(-c4ccccc4)c3=O)C2=O)c2ccccc21	-31%	-40*	-2%	-11%	-22%	-8%
O=C(CCCN1C(=O)/C(=C\c2ccccc2)SC1=S)Nc1cccc(C(=O)O)c1	0%	7	-3%	-26%	-16%	-11%
COc1cc(C(=O)NCC2CCCO2)ccc1OCc1c(C)noc1C (stereo unspecified)	-17%	3	3%	4%	4%	0%
COc1ccc(/C=N\Nc2ncc(F)c(N3CCOCC3)n2)cc1OC	-28%	-2	3%	0%	-8%[57.1 µM]	0%[57.1 µM]
COC(=O)/C(=N\Nc1ccc(Cl)cc1)Sc1nnc(-c2ccc(OC)cc2)n1C	5.6µM*	7	x	u	11%[57.1 µM]	15%[57.1 µM]
Cc1ccccc1CSCCNC(=O)c1ccccc1	16%	9	1%	7%	-11%	-6%
SMILES	RORg inh	FBPA coupling cs	GALK inhibitor	Gal4-VP16 FLuc	rTrxR1 inhibitor	TrxR1 substrate
O=C(O)/C=C/C(=O)c1ccc2c(c1)NC(=O)CO2	-17%	2	1%	-12%	2.8µM*	-3%[57.1 µM]
Cc1cccc(CS(=O)(=O)c2ncc(Cl)c(C(=O)NCc3ccccc3)n2)c1	5.6µM*	x	-6%	3.2µM*	6.3µM*	-2%
CCCCN(CC)Cc1ccc(CNC(=S)Nc2c(C)cc(C)cc2C)o1	3.2µM*	-9	6%	6.3µM*	-2%	7%
Cc1ccccc1C(=O)N1CCC(C(=O)Nc2ccc(S(=O)(=O)N3C(C)CCCC3C)cc2)CC1 (stereo unspecified)	x	x	x	x	29%	1%
C/C(CC(=O)N1CCN(C=O)CC1)=N\NC(=O)c1ccc(Cl)cc1	u	3	-2%	11µM*	-22%[57.1 µM]	3%[57.1 µM]
COC(C(=O)C(O)C(C)O)C1Cc2cc3cc(OC4CC(OC5CC(O)C(O)C(C)O5)C(O)C(C)O4)c(C)c(O)c3c(O)c2C(=O)C1OC1CC(OC2CC(OC3CC(O)C(OC)C(C)O3)C(O)C(C)O2)C(O)C(C)O1 (stereo unspecified)	x	x	x	x	-23%	-11%
Cc1nn(C)c(C(=O)NCc2ccc(Cl)cc2)c1Cl	u	-2	-3%	4µM*	1%	-3%
O=C1NC(=O)C2(CCCC2)N1	x	x	x	x	9%[57.1 µM]	6%[57.1 µM]
COc1cc(C2Nc3cccc4cccc(c34)N2)cc(OC)c1OC(C)=O	-22%	-19	0%	-10%	35µM*	-11%
Cc1[nH]n(C(N)=S)c(=O)c1N=Nc1ccc(Br)cc1	0.35µM*	3	6%	2µM*	15%	-1%
Nc1nnc(N)c2ccccc12	15%	5	11%	-8%	6%[57.1 µM]	20%
COc1ccccc1NC(=O)COc1ccc(Br)cc1CNC1CCCC1	-19%	1	-2%	-12%	23%[57.1 µM]	5%[57.1 µM]
CC1CCCN(C(=O)COC(=O)COc2ccc(C#N)cc2)C1 (stereo unspecified)	x	x	x	x	14%	-1%
CCCCNC(=O)NC1(C(F)(F)F)Oc2ccccc2O1	-6%	-1	1%	1%	21%[57.1 µM]	6%[57.1 µM]
COc1ccc(-c2csc3[nH]c(=S)n(-c4ccccc4)c(=O)c23)cc1OC	2.5µM*	2	0%	3.2µM*	u	-8%
CCCc1nc2ccccc2n1C(=S)SC	11µM*	2	0%	u	11%	2%
O=C1N/C(=N\N=C\c2cccs2)SC1Cc1cccc(Cl)c1 (stereo unspecified)	0.5µM*	3	x	0.71µM*	-21%	-9%[11.4 µM]
COC(=O)c1c(NC(=O)C2CCCCC2C(=O)O)sc2c1CCCCC2 (stereo unspecified)	5%	17	-4%	10%[10 µM]	12%[57.1 µM]	-5%
CC1CCN(C(=S)Nc2ccc(SC(F)F)cc2)CC1	7.9µM*	0	-2%	11µM*	1%[57.1 µM]	-1%[57.1 µM]
COc1cc2[nH]c(=S)nc(Nc3ccc(NC(C)=O)cc3)c2cc1OC	-12%	-1	-1%	-1%	10µM*	-2%
Cc1cc(Cl)ccc1OCc1nc(-c2ccc(-n3cccc3)cc2)no1	x	x	x	x	15%	3%
COc1ccccc1/C(C)=N/NC(=O)c1nnn(-c2nonc2N)c1C(C)C	7.1µM*	-3	4%	-29%	16%[57.1 µM]	2%[57.1 µM]
COc1cc([N+](=O)[O-])ccc1NC(=O)N1CCCCCC1	13µM*	x	3%	u	2%	-10%
Cc1cnc(NC(=O)CSc2ncc(-c3ccccc3)n2Cc2ccco2)s1	11µM*	-1	-2%	-29%	14%[57.1 µM]	19%[57.1 µM]
